For assay [1], the target named is Mitogen-activated protein kinase kinase kinase kinase 4 (Homo sapiens) (UniProt O95819). The following applies: at 1 µM.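 Further: reported figure is an averaged inhibition value.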
Assay [2] addresses Dual specificity mitogen-activated protein kinase kinase 1 (Homo sapiens) (UniProt Q02750). To be noted: at 0.1 µM.
The target is the same in assay [3]. The following applies: at 1 µM.
In assay [4] the target is Misshapen-like kinase 1 (Homo sapiens) (UniProt Q8N4C8). The following applies: at 0.1 µM.
Misshapen-like kinase 1 (Homo sapiens), sequence (Q8N4C8 whole entry, looked up): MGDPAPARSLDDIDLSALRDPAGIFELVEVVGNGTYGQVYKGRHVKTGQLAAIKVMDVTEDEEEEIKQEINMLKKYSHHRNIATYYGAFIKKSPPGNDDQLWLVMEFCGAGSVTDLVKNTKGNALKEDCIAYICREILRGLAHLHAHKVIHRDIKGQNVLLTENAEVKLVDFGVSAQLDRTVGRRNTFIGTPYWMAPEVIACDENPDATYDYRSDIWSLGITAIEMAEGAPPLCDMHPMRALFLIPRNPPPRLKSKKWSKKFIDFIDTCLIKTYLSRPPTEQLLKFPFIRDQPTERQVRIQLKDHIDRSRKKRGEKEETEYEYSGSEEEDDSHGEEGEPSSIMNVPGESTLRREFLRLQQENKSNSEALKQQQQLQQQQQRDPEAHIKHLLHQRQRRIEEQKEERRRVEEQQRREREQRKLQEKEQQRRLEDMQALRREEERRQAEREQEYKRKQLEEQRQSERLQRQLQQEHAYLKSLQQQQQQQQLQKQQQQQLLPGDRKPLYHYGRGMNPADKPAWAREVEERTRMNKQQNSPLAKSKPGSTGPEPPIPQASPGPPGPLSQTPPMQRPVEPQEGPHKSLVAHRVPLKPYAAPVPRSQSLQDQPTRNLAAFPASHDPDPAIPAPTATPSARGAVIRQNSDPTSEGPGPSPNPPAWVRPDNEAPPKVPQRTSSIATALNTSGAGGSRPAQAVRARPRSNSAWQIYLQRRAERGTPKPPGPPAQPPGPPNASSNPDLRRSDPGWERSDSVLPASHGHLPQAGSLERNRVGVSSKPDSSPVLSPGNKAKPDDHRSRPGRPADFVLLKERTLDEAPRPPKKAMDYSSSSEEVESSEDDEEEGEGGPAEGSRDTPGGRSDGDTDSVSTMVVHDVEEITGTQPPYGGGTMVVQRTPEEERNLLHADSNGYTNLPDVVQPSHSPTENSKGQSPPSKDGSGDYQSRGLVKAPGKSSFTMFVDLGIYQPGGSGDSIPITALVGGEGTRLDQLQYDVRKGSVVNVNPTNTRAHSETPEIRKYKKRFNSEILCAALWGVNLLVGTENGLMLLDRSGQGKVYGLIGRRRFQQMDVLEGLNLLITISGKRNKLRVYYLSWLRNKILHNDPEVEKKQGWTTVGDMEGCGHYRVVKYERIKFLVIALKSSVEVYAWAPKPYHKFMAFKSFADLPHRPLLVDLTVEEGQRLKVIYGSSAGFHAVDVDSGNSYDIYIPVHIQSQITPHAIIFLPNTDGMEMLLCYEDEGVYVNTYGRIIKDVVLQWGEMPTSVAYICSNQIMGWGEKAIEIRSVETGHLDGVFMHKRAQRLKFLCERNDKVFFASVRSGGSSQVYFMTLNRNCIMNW
Assay [5] has the same target. The following applies: at 1 µM.
Assay [6] addresses T1, Serine/threonine-protein kinase 4 (Homo sapiens) (UniProt Q13043).
T1 sequence (whole entry): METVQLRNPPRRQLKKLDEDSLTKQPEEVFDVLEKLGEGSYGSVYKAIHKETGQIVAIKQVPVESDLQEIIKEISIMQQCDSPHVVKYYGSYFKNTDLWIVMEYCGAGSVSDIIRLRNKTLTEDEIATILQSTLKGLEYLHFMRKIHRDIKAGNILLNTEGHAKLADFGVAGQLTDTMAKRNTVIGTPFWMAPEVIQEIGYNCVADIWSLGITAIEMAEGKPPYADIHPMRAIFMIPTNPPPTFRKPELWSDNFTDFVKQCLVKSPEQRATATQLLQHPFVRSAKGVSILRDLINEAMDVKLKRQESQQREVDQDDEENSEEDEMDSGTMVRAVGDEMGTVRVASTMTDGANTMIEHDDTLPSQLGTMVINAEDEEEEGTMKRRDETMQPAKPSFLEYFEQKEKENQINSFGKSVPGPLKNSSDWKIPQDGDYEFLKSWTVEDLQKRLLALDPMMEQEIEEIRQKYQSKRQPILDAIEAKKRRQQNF
The following applies: at 0.1 µM.

Assay [7] concerns the target T1, Serine/threonine-protein kinase 4 (Homo sapiens). The following applies: at 1 µM.
For assay [8], the target named is T2, Serine/threonine-protein kinase 3 (Homo sapiens) (UniProt Q13188).
T2 sequence (whole entry): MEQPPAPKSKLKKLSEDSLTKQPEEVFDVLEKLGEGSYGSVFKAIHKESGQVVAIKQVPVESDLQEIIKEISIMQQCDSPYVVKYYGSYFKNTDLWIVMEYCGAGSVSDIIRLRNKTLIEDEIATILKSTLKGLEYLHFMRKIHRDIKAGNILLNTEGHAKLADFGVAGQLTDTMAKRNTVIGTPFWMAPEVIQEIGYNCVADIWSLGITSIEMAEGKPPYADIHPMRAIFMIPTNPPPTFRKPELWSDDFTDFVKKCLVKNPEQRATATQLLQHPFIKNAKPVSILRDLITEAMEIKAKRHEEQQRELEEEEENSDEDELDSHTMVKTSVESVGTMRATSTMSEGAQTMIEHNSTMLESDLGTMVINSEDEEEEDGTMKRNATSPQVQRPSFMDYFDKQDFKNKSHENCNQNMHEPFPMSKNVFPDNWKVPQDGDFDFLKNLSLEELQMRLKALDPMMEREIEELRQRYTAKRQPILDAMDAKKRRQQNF
The following applies: at 0.1 µM.

Assay [9] has as its target T2, Serine/threonine-protein kinase 3 (Homo sapiens). To be noted: at 1 µM.
Assay [10] addresses Serine/threonine-protein kinase 26 (Homo sapiens) (UniProt Q9P289). To be noted: at 0.1 µM.
The target is the same in assay [11]. The following applies: at 1 µM.
Assay [12] concerns the target Serine/threonine-protein kinase PAK 1 (Homo sapiens) (UniProt Q13153). To be noted: at 0.1 µM.
The target is the same in assay [13]. The following applies: at 1 µM.
In assay [14] the target is Serine/threonine-protein kinase PAK 2 (Homo sapiens) (UniProt Q13177). The following applies: at 0.1 µM.
Serine/threonine-protein kinase PAK 2 (Homo sapiens), sequence (Q13177 whole entry): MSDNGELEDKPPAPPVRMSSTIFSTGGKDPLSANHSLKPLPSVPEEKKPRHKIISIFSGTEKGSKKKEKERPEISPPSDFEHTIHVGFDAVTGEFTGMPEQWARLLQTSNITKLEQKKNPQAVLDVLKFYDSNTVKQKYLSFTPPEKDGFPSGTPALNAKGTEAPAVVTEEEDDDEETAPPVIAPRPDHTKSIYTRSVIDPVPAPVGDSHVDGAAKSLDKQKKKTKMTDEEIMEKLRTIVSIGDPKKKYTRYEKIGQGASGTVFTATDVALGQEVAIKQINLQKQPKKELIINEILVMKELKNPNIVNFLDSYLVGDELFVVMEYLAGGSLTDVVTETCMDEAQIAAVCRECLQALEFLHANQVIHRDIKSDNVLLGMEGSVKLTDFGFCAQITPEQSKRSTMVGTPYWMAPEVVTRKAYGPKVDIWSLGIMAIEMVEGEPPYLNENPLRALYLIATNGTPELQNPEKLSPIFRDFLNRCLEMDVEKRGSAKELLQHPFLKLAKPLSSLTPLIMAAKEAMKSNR
The target is the same in assay [15]. To be noted: at 1 µM.
In assay [16] the target is Serine/threonine-protein kinase PAK 3 (Homo sapiens) (UniProt O75914). The following applies: at 0.1 µM.
The target is the same in assay [17]. To be noted: at 1 µM.
Assay [18] has as its target Serine/threonine-protein kinase PAK 5 (Homo sapiens) (UniProt Q9P286). To be noted: at 0.1 µM.
Assay [19] has the same target. The following applies: at 1 µM.
The target of assay [20] is Serine/threonine-protein kinase PAK 6 (Homo sapiens) (UniProt Q9NQU5). The following applies: at 0.1 µM.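 Further: mean PAK6 inhibition reported from the GSK PKIS screen.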
Serine/threonine-protein kinase PAK 6 (Homo sapiens), sequence (Q9NQU5 whole entry, looked up): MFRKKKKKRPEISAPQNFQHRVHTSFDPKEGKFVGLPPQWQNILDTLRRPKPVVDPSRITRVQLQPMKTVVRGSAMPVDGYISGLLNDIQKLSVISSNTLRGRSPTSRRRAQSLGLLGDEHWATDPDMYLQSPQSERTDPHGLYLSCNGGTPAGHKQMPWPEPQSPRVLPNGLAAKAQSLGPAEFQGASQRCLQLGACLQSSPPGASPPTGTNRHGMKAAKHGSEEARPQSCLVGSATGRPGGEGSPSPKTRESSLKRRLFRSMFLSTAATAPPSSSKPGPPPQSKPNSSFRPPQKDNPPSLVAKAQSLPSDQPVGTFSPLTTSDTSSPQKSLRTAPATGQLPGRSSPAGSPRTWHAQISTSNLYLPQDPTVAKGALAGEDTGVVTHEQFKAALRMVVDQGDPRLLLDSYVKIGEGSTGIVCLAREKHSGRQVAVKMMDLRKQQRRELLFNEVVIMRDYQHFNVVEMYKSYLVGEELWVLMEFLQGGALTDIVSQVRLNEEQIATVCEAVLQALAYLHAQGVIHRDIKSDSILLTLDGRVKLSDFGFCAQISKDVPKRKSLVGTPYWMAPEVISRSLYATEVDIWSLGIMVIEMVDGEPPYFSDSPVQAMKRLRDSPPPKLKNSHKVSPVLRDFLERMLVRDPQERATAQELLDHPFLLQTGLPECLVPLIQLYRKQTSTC

In ChEMBL document CHEMBL1961873, “Compounds: GSK PKIS; Assays: Nanosyn kinase panel” (2012) one finds inhibition data, which are given here for 10 molecules.

Serine/threonine-protein kinase 26 (Homo sapiens), sequence (Q9P289 2-416 limits assumed): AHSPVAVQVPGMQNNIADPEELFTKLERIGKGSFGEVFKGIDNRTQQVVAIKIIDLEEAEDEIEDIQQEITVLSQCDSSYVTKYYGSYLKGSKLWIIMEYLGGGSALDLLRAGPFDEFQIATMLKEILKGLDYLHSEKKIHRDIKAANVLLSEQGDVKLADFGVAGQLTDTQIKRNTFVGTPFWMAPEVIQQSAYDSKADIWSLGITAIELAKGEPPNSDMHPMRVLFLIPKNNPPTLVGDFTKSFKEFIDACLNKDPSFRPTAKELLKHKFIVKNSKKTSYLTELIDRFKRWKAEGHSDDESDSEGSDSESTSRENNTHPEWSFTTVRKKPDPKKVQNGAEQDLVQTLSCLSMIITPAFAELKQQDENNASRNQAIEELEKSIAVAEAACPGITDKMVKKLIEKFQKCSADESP
Serine/threonine-protein kinase PAK 1 (Homo sapiens), sequence (Q13153 whole entry): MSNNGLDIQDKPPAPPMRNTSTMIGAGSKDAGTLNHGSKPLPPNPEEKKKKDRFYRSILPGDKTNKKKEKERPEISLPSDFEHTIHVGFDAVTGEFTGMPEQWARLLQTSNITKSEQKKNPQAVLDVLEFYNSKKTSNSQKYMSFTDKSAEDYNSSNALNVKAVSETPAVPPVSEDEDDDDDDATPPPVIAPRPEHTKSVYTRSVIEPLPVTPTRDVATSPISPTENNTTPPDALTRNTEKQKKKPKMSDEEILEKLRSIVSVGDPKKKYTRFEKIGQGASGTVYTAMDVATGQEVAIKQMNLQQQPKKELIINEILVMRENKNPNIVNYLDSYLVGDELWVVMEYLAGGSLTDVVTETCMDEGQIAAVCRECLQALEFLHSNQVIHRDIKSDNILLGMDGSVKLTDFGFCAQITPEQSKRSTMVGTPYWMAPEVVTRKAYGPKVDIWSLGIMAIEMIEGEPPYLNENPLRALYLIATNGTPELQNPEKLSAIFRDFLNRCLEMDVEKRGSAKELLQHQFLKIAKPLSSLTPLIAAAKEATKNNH
Dual specificity mitogen-activated protein kinase kinase 1 (Homo sapiens), sequence (Q02750 whole entry): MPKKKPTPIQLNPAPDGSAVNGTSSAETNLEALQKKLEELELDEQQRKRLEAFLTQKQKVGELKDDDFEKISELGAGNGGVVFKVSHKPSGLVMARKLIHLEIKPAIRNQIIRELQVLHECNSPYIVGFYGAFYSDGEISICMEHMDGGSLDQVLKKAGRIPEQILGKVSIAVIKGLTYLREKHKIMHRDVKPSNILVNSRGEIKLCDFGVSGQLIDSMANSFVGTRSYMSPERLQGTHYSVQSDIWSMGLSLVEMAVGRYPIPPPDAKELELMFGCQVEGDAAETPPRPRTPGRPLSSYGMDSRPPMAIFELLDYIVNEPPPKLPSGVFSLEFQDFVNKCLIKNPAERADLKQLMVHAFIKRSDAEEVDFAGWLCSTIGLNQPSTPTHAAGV
Serine/threonine-protein kinase PAK 5 (Homo sapiens), sequence (Q9P286 whole entry, looked up): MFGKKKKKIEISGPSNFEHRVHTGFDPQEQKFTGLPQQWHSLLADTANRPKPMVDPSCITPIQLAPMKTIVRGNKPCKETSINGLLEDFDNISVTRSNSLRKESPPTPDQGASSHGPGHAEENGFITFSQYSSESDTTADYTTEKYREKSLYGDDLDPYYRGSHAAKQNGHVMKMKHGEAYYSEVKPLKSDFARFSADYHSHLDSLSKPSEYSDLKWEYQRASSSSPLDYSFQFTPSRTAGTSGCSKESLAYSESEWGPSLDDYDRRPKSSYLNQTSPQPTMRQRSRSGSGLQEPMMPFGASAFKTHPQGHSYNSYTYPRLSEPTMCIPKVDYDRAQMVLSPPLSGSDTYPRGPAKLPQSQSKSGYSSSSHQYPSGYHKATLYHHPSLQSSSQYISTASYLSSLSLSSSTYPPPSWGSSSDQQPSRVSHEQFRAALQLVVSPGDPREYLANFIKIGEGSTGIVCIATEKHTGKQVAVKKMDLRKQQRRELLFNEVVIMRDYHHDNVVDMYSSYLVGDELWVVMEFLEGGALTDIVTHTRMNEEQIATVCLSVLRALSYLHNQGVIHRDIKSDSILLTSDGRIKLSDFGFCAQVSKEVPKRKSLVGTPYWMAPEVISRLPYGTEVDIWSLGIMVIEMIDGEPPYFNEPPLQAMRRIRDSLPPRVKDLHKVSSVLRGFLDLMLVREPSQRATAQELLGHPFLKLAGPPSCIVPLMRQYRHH

`CCN1CCC(C(=O)Nc2n[nH]c3nnc(-c4cccc(F)c4F)cc23)CC1`: the inhibition worked out at 6.9% in assay [1]; 2.15% in assay [2]; 2% in assay [3]; 2.44% in assay [4]; 5.72% in assay [5]; 0.2% in assay [6]. The inhibition is 4.08% in [7]; -0.56% in assay [8]; 2.63% in assay [9]; 0.52% in assay [10]; 0.11% in assay [11]; -3.4% in [12]. Further, the inhibition was -3.06% in assay [13]; -1.1% in assay [14]; -2.04% in [15]; -0.81% in assay [16]; -0.69% in assay [17]; 0% in assay [18]. In addition, the inhibition in [19] was 1.08%; in [20], -5.45%.

As for `CS(=O)(=O)CCNCc1ccoc1-c1ccc2ncnc(Nc3ccc(OCc4ccccc4)cc3)c2c1`, the inhibition in assay [1] is 4.29%; in assay [2], 1.46%; in assay [3], 2.49%; in assay [4], 1.28%; in [5], 2.65%; in assay [6], 1.95%. Besides, the inhibition was 2.79% in [7]; 2.37% in assay [8]; 3.29% in assay [9]; -1.84% in assay [10]; -0.88% in [11]; -2.84% in assay [12]. In addition, the inhibition in assay [13] was -0.82%; in assay [14], -0.75%; in assay [15] it was -2.34%; in assay [16], -3.57%; in assay [17], -0.05%; in assay [18] it was -0.34%. The inhibition in assay [19] is 3.51%; in assay [20], -5.6%.

Take `CCS(=O)(=O)c1ccc(OC)c(Nc2ncc(-c3cccc(F)c3)o2)c1`: the inhibition in [1] is 19.2%; in assay [2], 4.98%; in [3], 5%; in assay [4], 8.05%; in assay [5], 16.1%; in assay [6] it was 3.31%. Further, the inhibition in assay [7] is 8.63%; in assay [8], 5.69%; in [9], 8.4%; in assay [10] it was -0.55%; in assay [11] it was -0.44%; in assay [12], 9.43%. Besides, the inhibition in [13] is 11.2%; in assay [14], 1.97%; in [15], 2.27%; in [16], 6%; in assay [17], 9.2%; in assay [18], 7.29%. In addition, the inhibition in assay [19] was 9.85%; in assay [20], -7.56%.

As to `O=C(O[C@H]1CN[C@H](C#Cc2cc3ncnc(Nc4ccc5c(cnn5Cc5ccccc5)c4)c3s2)C1)N1CCOCC1`, the inhibition in assay [1] is 2.37%; in assay [2], -0.35%; in assay [3], -0.55%; in assay [4] it was -0.37%; in [5] it was 1.62%; in assay [6], 2.4%. The inhibition in assay [7] stood at 4.54%; in [8], 1.56%; in assay [9], 5.49%; in [10], 0.75%; in assay [11], 2.02%; in [12] it was 2.28%. In addition, the inhibition in [13] was 0.73%; in assay [14], -1.9%; in assay [15], -1.35%; in assay [16] it was -0.09%; in assay [17], 0.69%; in assay [18], -0.12%. For the same molecule, the inhibition is -1.71% in assay [19] and 3.43% in assay [20].

With `Fc1cccc(COc2ccc(Nc3ncncc3C#Cc3ccccc3)cc2Cl)c1`, the inhibition in [1] amounted to 15%; in assay [2] it was 6%; in [3], 4.44%; in assay [4], 7.69%; in assay [5], 15.9%; in [6], 6.89%. Besides, the inhibition is 9.95% in assay [7]; 6.83% in assay [8]; 8.97% in assay [9]; -0.45% in [10]; 0.47% in assay [11]; 4.22% in assay [12]. Besides, the inhibition in assay [13] stood at 6.2%; in assay [14], 1.86%; in assay [15], 2.71%; in assay [16] it was 4.76%; in assay [17] it was 5.44%; in assay [18] it was 1.61%. Also, the figures for the inhibition in [19] and in assay [20] were 0.61% and 1.93%, respectively.

In the case of `NC(=O)c1ccc2c(-c3ccnc(NCCCO)n3)c(-c3ccc(F)cc3)nn2c1`, the inhibition in [1] turned out to be 51.7%; in assay [2] it was 6.94%; in assay [3], 13.2%; in assay [4], 10.1%; in [5], 35.5%; in assay [6], 4.48%. Besides, the inhibition in [7] is 5.36%; in assay [8], 4.28%; in assay [9], 4.67%; in assay [10] it was -2.37%; in assay [11], -2.28%; in assay [12] it was 7.12%. Further, the inhibition is 6.41% in assay [13]; 2.25% in assay [14]; 2.24% in assay [15]; 4.61% in assay [16]; 4.88% in assay [17]; 0.64% in assay [18]. Further, the inhibition in assay [19] was -4.27%; in assay [20], 5.26%.

With `CS(=O)(=O)CCNCc1ccc(-c2ccc3ncnc(Nc4ccc(OCc5ccccc5)cc4)c3c2)o1`, the inhibition in assay [1] turned out to be 6.76%; in assay [2] it was 2.75%; in assay [3], 2.72%; in [4], 5.38%; in [5], 5.67%; in [6], 3.24%. Besides, the inhibition came out at 3.52% in assay [7]; 5.36% in [8]; 3.74% in assay [9]; 0.02% in [10]; 1.34% in assay [11]; 6.85% in assay [12]. Also, the inhibition is 5.65% in [13]; 0.34% in assay [14]; -0.94% in assay [15]; 3.86% in [16]; 3.33% in [17]; 3.91% in [18]. The results for the inhibition in [19] and in assay [20] were 2.57% and -3.53%, respectively.

Take `Cc1nnc(-c2cccc(-c3ccc(C(=O)NCC4CC4)cc3)c2)o1`: the inhibition in assay [1] is 14.1%; in assay [2], 8.77%; in assay [3], 4.7%; in assay [4], 7.95%; in [5] it was 14.7%; in [6], 8.49%. The inhibition in assay [7] was 9.93%; in assay [8], 10.6%; in assay [9], 10.4%; in [10] it was -0.42%; in [11], 0.39%; in assay [12], 9.41%. Besides, the inhibition is 10.5% in assay [13]; 2.54% in assay [14]; 3.86% in [15]; 7.07% in assay [16]; 5.35% in [17]; 4.12% in assay [18]. Besides, the inhibition in assay [19] was determined as 2.3%; in assay [20] it was 4.58%.

Turning to `Fc1ccc(Nc2nccc(-c3c(-c4ccc(C(F)(F)F)cc4)nn4ncccc34)n2)cc1F`, the inhibition in [1] turned out to be 2.77%; in assay [2] it was 3.85%; in [3], 3.88%; in [4], 6.5%; in [5], 4.38%; in assay [6], 6.25%. Moreover, the inhibition in assay [7] is 7.23%; in assay [8] it was 6.51%; in [9], 5.09%; in assay [10], -0.69%; in assay [11], -0.83%; in assay [12] it was 4.75%. Further, the inhibition in assay [13] was 4.66%; in assay [14], 1.92%; in [15], 2.47%; in assay [16], 3.13%; in assay [17] it was 3.25%; in assay [18], -0.66%. The inhibition is -1.33% in assay [19] and 0.92% in assay [20].

Regarding `O=C(O[C@H]1CN[C@H](C#Cc2cc3ncnc(Nc4ccc(OCc5cccc(F)c5)c(Cl)c4)c3s2)C1)N1CCOCC1`, the inhibition in assay [1] worked out at 8.44%; in assay [2], 6.24%; in assay [3] it was 5.74%; in assay [4] it was 6.37%; in [5], 9.94%; in assay [6], 4.18%. Also, the inhibition is 8.15% in assay [7]; 5.87% in [8]; 6.61% in assay [9]; -0.22% in assay [10]; -0.1% in assay [11]; 8.7% in assay [12]. The inhibition in [13] stood at 7.32%; in assay [14], 1.91%; in [15], 2.46%; in assay [16], 6.61%; in assay [17] it was 6.74%; in [18], 6.46%. For the same molecule, the results for the inhibition in [19] and in assay [20] were 0.44% and -7.35%, respectively.
